An excerpt weighted towards active compounds, which were near 2.2% of everything screened.
MITF TRPM1 inh: MITF TRPM1 promoter inhibition in SK-MEL-5 cells; SK-MEL-5 TRPM1 promoter luciferase, 24 h; inhibition, % at 12.5 µM; hit rate 0.83% among 330,000; AID 488899;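 active = mean inhibition across replicates of 60% or more, whatever share of single replicates reaches that level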
EBV LMP1 NFkB: inhibitors of Epstein-Barr LMP1-induced NF-kappaB reporter. LMP1-induced NF-kappaB luciferase reporter cells, luminescence. inhibition, % at 12.5 µM. hit rate 0.69% among 350,000. AID 504558; in the data active = inhibition above about 41%;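 note: 0% = neutral control wells and 100% = reference inhibitor control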
PGC1a acetyl inh: PGC1a acetylation modulation, inhibitor mode. U2OS PGC1a acetylation, AlphaScreen anti-acetyl-lysine; with virally co-expressed GCN5 acetyltransferase. inhibition, % at 15.6 µM. hit rate 0.17% among 350,000. AID 651687;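 active = every replicate shows inhibition of at least 40%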;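 note: 0% = neutral control wells and 100% = positive control wells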
PAX8 reporter: PAX8 transcriptional activity inhibition. RMG-I TPO-luciferase reporter, SteadyGlo, 24 h. inhibition, % at 12.6 µM. hit rate 1.2% among 360,000. AID 652154;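 active = mean replicate inhibition at least 60% with every replicate also reaching 60%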;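 note: luciferase light reporting Pax8 driven TPO promoter activity; plate controls were median of neutral control wells for no effect and mitoxantrone controls for full effect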
EWS-Fli block: EWS/Fli transcriptional activity inhibition | hit rate 0.67% among 350,000 | inhibition, % at 12.6 µM | A673 NR0B1-luciferase reporter, viability-normalised;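 active = mean inhibition of at least 50% after viability correction, with every replicate also passing that limit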;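 note: firefly luciferase signal divided by Alamar Blue viability fluorescence both relative to DMSO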
LGR2 inh: Drosophila LGR2 receptor signaling inhibition | HEK293 LGR2, CRE-luciferase, bursicon-stimulated, 4 h | hit rate 0.35% among 380,000 | inhibition, % at 9.99 µM;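 active = drop in luminescence signal, shown as inhibition above about 50% in the replicate tests, limit read from the data, passing the limit was not always enough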;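 note: agonist challenge used bursicon conditioned medium at about half maximal strength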
Numbers without * were called inactive; ? = inconclusive; . = no result shown.

SMILES | MITF TRPM1 inh | EBV LMP1 NFkB | PGC1a acetyl inh | PAX8 reporter | EWS-Fli block | LGR2 inh
COc1ccc2c3c(n(C)c2c1)[C@@H](CO)N(C(=O)c1cccnc1)CC31CN(S(C)(=O)=O)C1 | . | . | -1.9 | . | -13.6 | 2.9
CN1C/C(=C/c2cccnc2)C(=O)/C(=C/c2cccnc2)C1 | 100.5* | 1.0 | . | -1.7 | . | 3.6
CCOC(=O)[C@H]1[C@H]2COc3cc(OC)ccc3[C@@H]2N2C(=O)CN(C)C(=O)[C@@]12C | 4.9 | -2.3 | . | -0.5 | 0.0 | 4.8
CN(C)C(=O)c1cccc(-c2ccccc2[C@H]2[C@@H](C#N)N(C(=O)C3CCCCC3)[C@H]2CO)c1 | . | . | -6.1 | 22.1 | -8.3 | -22.7
O=C(C[n+]1cc(-c2ccc(Cl)cc2)n2c1CCC2)N1c2ccccc2Sc2ccccc21 | 11.5 | 3.3 | . | 70.0* | . | 8.5
CCCCCCOC(=O)C[N+](C)(C)CCOC1CC2CCC1(C)C2(C)C (centres undefined) | 0.3 | 8.0 | 9.4 | . | . | .
Cc1ccccc1S(=O)(=O)N[C@@H]1CC[C@@H](CCn2cc(Cc3ccccc3)nn2)O[C@H]1CO | . | . | 60.9* | 11.7 | -3.7 | 24.0
CNC[C@H]1Oc2ccc(NC(=O)Cc3cn(C)c4ccccc34)cc2CC(=O)N([C@H](C)CO)C[C@H]1C | . | . | 3.7 | 13.8 | 16.9 | 0.4
Cc1ccc(S(=O)(=O)Nc2ccc3c(c2)CC(=O)N([C@@H](C)CO)C[C@H](C)[C@H](CN(C)S(=O)(=O)c2ccc(F)cc2)O3)cc1 | . | . | 3.8 | -4.1 | 14.6 | 13.7
Cc1[nH][nH]c(=O)c1C(c1c(C)[nH][nH]c1=O)c1cn(Cc2ccc(F)cc2)c2ccccc12 | 22.4 | 0.2 | . | . | . | .
Nc1nnn(CC(=O)N/N=C/c2cccc3ccccc23)n1 | -2.1 | 8.0 | . | . | . | 8.8
Cc1ccccc1NC(=O)/C=C/c1ccc([N+](=O)[O-])s1 | 92.5* | -16.9 | . | . | . | .
CCCCCCN1C=CC(=C2C(=O)c3ccccc3C2=O)C=C1 | 79.7* | 52.8* | 1.8 | 67.1* | 79.3* | 94.5*
C[C@H]1CN([C@@H](C)CO)S(=O)(=O)c2ccc(-c3ccccc3F)cc2O[C@@H]1CN(C)C | . | . | 4.3 | 4.6 | 4.0 | 0.7
CO[C@@H]1CN(C)C(=O)c2ccc(NC(=O)c3ccc(-c4ccccc4)cc3)cc2OC[C@H](C)NC[C@@H]1C | . | . | -11.5 | 64.6* | 14.0 | 7.4
CN(C)CCNC(=O)c1cccc(-c2cnc3c(NC=O)cc(-c4ccc(F)cc4)cn23)c1 | . | . | -10.8 | 18.0 | 30.5 | 14.2
OC[C@@H](O)[C@@H](O)[C@H](O)[C@H](O)CO | -2.6 | 46.6* | . | -9.0 | -3.1 | .
C[C@@H]1CCCCO[C@H](CN(C)S(=O)(=O)c2ccccc2)[C@H](C)CN([C@H](C)CO)C(=O)c2cc(NS(=O)(=O)c3ccc(F)cc3)ccc2O1 | . | . | -16.4 | 43.0 | 15.8 | 6.8
Cc1noc(C)c1S(=O)(=O)Nc1cccc2c1O[C@@H](CN(C)CC1CCCCC1)[C@@H](C)CN([C@@H](C)CO)C2=O | . | . | -8.7 | -9.4 | -6.2 | -0.9
Cc1cccc(-n2ncc3c(N(C)C4CCCCC4)ncnc32)c1 | 79.5* | 37.0 | -0.1 | 46.7 | 72.5* | 88.5*
COc1ccc(C(=O)Nc2ccc(CN3C(=O)[C@]4(O[C@H](CC(=O)N5Cc6ccccc6C[C@H]5CO)[C@@H]([Si](C)(C)c5ccc(OC)cc5)[C@@H]4C)c4ccccc43)cc2)cc1 | . | . | . | 91.7* | -1.6 | .
FC(F)(F)c1nnc2c(Sc3ccc(Cl)cc3)nc3ccccc3n12 | 78.5* | -49.7 | . | 88.4* | . | .
COc1ccccc1C#Cc1ccc([C@@H]2[C@@H](C#N)N(C(=O)C3CCCC3)[C@H]2CO)cc1 | . | . | . | . | -3.3 | 21.5
CCOc1ccc(C(=O)c2cc([N+](=O)[O-])ccc2N2CCOCC2)cc1 | 33.8 | -18.8 | . | 90.8* | 32.8 | 3.2
O=c1c(Br)c(Br)cnn1-c1ccccc1 | 92.3* | 1.8 | . | 106.9* | ? | 5.1
SMILES | MITF TRPM1 inh | EBV LMP1 NFkB | PGC1a acetyl inh | PAX8 reporter | EWS-Fli block | LGR2 inh
CC(C)(C)c1ccc(C(=O)NCCOc2ccccc2F)cc1 | 25.6 | 6.3 | 1.1 | 28.7 | 74.9* | 67.2*
COC(=O)/C(C#N)=C/c1ccc(OC(=O)c2ccccn2)cc1 | -8.6 | -7.2 | . | 0.6 | 51.6* | 6.5
COc1cccc(C(=O)OCn2nnc3ccccc3c2=O)c1OC | 1.1 | 53.5* | -1.4 | -26.3 | -2.4 | .
O=C(Cc1csc(Nc2nc(=S)[nH]c3ccccc23)n1)N1CCN(c2cccc(Cl)c2)CC1 | 77.6* | 9.9 | . | 27.3 | 46.2 | -3.3
COCCOC(=O)N1C(=O)[C@@]2(c3cc(C#CC4=CCCCC4)ccc31)[C@H](c1ccccc1OCCO)N1[C@H](c3ccccc3)[C@H](c3ccccc3)OC(=O)[C@H]1[C@@H]2C(=O)NC[C@H](O)c1ccccc1 | . | . | . | 51.0 | 5.2 | .
Cc1ccc(S(=O)(=O)Nc2ccc3c(c2)CC(=O)N([C@H](C)CO)C[C@H](C)[C@H](CN(C)S(=O)(=O)c2ccc(F)cc2)O3)cc1 | . | . | -2.4 | 79.0* | 6.4 | 10.7
COc1cc([N+](=O)[O-])cc(/C=N/NC(=O)c2ccc(NC(=O)c3ccc(C)cc3)cc2)c1O | 71.6* | -5.0 | -27.0 | 30.2 | 29.4 | 28.2
COc1ccc([C@]2(C(C)C)ON(c3ccccc3C(F)(F)F)C2=O)cc1 | 23.0 | 13.5 | -10.1 | 55.0 | 15.2 | .
O=C(C[C@@H]1CC[C@@H]2[C@H](COC[C@@H](O)CN2C(=O)Nc2ccc(Cl)c(Cl)c2)O1)NCc1ccc(Cl)cc1 | . | . | 5.7 | 95.6* | 0.3 | 16.3
C[C@@H]1CCCCO[C@@H](CN(C)CC2CCCCC2)[C@@H](C)CN([C@@H](C)CO)C(=O)c2cc(NC(=O)Nc3ccc(F)cc3)ccc2O1 | . | . | -10.6 | -14.8 | -3.1 | -1.4
C[C@H](CO)N1C[C@H](C)[C@H](CN(C)Cc2ccc(Cl)c(Cl)c2)Oc2ccc(NC(=O)CCN3CCOCC3)cc2CC1=O | . | . | 7.7 | 9.5 | -12.8 | 15.3
C[C@@H]1CN([C@@H](C)CO)C(=O)Cc2cc(NC(=O)CCC(F)(F)F)ccc2O[C@@H]1CN(C)Cc1ccc(C(=O)O)cc1 | . | . | 2.1 | 0.6 | -6.2 | -5.4
O=C(Nc1cccnc1)c1ccc([N+](=O)[O-])s1 | 75.1* | -3.9 | . | 67.4* | 35.0 | -0.2
Cc1cc(-c2cc(C)c(N)cc2C)c(C)cc1N | -1.1 | -0.7 | 17.5 | 6.2 | -5.0 | 5.6
COc1ccc(NC(=O)N(C)C[C@@H]2Oc3ccc(NS(=O)(=O)c4cccs4)cc3C(=O)N([C@@H](C)CO)C[C@@H]2C)cc1 | . | . | 2.3 | . | 0.7 | 5.2

Screening data deposited in PubChem BioAssay by Broad Institute.
